# Measured values: paper PMC7862700, “An all-to-all approach to the identification of sequence-specific readers for epigenetic DNA modifications on cytosine”
# Columns and labels:
# Test in all cases: DAPPL (digital affinity profiling via proximity ligation, sequencing); 10 mM Tris-HCl pH 7.5, 50 mM NaCl, 1 mM DTT, 4% glycerol, room temperature, 30 min; GST-TFs on glutathione beads, 16-mer random dsDNA library, 0.1% formaldehyde crosslink after washing; high values mean tight binding
# [1] = target: T1, FLI1 (Homo sapiens, UniProt Q01543 1-452); conditions: protein: recombinant; tags: N-terminal GST; dsDNA, one strand shown
# T1 sequence: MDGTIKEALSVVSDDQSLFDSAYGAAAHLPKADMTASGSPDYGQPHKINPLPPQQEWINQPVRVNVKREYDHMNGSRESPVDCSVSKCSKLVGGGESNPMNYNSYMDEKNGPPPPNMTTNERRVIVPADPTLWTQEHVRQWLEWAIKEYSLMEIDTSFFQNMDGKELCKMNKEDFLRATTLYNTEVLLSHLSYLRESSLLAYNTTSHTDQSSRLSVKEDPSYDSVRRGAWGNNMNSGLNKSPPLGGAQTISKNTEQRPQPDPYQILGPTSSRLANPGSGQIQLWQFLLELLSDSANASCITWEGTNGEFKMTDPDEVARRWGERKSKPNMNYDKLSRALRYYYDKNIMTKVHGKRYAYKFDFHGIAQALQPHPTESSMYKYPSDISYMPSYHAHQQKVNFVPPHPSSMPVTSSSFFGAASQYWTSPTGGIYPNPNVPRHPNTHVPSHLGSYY
# Summary of the method: (§1)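 Beads coated with glutathione captured GST-fused human transcription factors that had been expressed in yeast, and the factors were then given DNA barcodes and pooled with a tag-only sample. The pools were incubated with 200 nmole of a random double-stranded 16-mer DNA library in Tris/NaCl/DTT/glycerol buffer for 30 min at room temperature, washed, crosslinked with 0.1% formaldehyde and proximity-ligated with BsaI/T4 ligase at 37 °C for 1 h. PCR amplification and Illumina NextSeq500 sequencing came last. Binding signal is each hexamer's read frequency for a factor divided by its frequency for the tag-only sample.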
# [2] = target: T2, ELK1 (Homo sapiens, UniProt P19419 1-428); conditions: protein: recombinant; tags: N-terminal GST; dsDNA, one strand shown
# T2 sequence: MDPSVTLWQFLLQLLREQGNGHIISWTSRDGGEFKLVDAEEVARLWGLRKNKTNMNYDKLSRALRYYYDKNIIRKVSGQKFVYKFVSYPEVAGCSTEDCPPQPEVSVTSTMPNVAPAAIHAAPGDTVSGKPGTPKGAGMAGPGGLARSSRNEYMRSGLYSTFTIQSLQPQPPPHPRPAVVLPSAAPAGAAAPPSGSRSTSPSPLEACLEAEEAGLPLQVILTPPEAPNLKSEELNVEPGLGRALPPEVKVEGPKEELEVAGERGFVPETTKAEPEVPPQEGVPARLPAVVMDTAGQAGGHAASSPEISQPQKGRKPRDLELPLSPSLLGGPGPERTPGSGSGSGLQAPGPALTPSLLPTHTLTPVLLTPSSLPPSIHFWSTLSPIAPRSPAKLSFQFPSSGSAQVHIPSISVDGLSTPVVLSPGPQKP
# Summary of the method: as §1
# [3] = target: T3, GABPA (Homo sapiens, UniProt Q06546 1-454); conditions: protein: recombinant; tags: N-terminal GST; dsDNA, one strand shown
# T3 sequence: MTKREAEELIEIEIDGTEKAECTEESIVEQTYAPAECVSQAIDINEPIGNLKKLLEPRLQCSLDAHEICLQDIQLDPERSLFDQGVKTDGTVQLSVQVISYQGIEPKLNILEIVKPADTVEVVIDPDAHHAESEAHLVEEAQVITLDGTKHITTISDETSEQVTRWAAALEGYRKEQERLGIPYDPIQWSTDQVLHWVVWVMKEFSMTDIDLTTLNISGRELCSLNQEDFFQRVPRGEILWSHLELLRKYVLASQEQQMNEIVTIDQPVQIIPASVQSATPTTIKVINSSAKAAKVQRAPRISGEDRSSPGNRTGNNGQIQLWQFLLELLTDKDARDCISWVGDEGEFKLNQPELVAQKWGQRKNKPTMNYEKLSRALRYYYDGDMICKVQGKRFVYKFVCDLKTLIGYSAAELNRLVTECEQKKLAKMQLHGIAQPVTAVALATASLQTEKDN
# Summary of the method: as §1
# [4] = target: T4, ERG (Homo sapiens, UniProt P11308 1-479); conditions: protein: recombinant; tags: N-terminal GST; dsDNA, one strand shown
# T4 sequence: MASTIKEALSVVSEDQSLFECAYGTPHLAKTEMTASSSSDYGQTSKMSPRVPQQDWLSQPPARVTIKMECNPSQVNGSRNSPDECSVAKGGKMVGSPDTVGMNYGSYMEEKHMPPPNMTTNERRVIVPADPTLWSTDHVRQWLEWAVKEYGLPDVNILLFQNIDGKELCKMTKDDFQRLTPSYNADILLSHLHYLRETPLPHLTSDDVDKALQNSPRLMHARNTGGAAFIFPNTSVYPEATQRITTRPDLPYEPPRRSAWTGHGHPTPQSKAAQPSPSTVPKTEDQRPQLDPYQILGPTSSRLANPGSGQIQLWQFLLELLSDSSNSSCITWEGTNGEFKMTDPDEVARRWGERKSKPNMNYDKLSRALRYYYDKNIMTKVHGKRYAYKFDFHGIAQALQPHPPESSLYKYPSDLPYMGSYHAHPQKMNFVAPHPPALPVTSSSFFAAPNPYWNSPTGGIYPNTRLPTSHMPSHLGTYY
# Summary of the method: as §1
# [5] = target: ELF1 (Homo sapiens, UniProt P32519 1-619); conditions: protein: recombinant; tags: N-terminal GST; dsDNA, one strand shown
# Sequence of ELF1 (P32519 whole entry): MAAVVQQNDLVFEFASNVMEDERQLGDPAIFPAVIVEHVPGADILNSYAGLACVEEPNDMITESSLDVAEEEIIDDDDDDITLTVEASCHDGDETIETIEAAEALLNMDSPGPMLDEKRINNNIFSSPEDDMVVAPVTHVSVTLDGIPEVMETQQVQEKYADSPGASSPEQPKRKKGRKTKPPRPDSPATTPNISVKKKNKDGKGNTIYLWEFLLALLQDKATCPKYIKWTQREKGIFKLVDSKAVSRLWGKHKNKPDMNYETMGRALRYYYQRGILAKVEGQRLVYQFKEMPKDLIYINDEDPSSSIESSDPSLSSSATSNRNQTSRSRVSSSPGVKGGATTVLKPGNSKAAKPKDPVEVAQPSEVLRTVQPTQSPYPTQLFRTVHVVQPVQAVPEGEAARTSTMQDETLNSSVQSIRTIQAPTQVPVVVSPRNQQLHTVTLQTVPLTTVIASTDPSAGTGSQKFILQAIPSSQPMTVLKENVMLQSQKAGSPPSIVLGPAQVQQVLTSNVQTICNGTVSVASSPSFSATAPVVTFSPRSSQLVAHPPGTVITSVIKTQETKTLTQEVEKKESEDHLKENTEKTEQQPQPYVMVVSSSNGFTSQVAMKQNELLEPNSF
# Summary of the method: as §1
# [6] = target: T5, EHF (Homo sapiens, UniProt Q9NZC4 1-300); conditions: protein: recombinant; tags: N-terminal GST; dsDNA, one strand shown
# T5 sequence: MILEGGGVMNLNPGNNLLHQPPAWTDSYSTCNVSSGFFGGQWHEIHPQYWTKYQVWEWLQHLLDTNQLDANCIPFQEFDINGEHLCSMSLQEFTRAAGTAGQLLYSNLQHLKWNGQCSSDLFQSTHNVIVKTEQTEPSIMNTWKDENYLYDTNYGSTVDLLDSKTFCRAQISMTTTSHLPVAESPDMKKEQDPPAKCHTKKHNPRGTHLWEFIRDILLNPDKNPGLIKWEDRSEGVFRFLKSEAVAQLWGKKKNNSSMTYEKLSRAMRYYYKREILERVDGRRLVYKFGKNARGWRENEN
# Summary of the method: as §1
# [7] = target: SPI1 (Homo sapiens, UniProt P17947 1-270); conditions: protein: recombinant; tags: N-terminal GST; dsDNA, one strand shown
# Summary of the method: as §1
# [8] = target: SPIB (Homo sapiens, UniProt Q01892 1-262); conditions: protein: recombinant; tags: N-terminal GST; dsDNA, one strand shown
# Sequence of SPIB (Q01892 whole entry): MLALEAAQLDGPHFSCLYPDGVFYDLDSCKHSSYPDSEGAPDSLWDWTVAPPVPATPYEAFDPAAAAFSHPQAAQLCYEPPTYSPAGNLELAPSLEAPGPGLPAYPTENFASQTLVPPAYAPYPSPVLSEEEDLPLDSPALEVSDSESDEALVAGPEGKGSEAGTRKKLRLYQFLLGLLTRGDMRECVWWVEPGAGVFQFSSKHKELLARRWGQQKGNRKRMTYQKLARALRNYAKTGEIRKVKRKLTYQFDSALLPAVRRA
# Summary of the method: as §1
# [9] = target: T6, ELK3 (Homo sapiens, UniProt P41970 1-407); conditions: protein: recombinant; tags: N-terminal GST; dsDNA, one strand shown
# T6 sequence: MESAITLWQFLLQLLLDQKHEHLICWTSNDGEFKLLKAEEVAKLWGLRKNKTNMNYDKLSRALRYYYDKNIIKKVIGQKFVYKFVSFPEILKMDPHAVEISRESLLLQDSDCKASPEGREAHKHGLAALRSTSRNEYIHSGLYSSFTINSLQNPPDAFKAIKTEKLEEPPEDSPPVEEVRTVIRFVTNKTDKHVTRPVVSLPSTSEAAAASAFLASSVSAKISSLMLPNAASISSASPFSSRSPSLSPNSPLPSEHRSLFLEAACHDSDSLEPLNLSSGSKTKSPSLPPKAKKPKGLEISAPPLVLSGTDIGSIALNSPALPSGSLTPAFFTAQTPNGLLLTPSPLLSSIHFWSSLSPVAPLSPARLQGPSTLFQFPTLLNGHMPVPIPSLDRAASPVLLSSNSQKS
# Summary of the method: as §1
# [10] = target: T7, FEV (Homo sapiens, UniProt Q99581 1-238); conditions: protein: recombinant; tags: N-terminal GST; dsDNA, one strand shown
# T7 sequence: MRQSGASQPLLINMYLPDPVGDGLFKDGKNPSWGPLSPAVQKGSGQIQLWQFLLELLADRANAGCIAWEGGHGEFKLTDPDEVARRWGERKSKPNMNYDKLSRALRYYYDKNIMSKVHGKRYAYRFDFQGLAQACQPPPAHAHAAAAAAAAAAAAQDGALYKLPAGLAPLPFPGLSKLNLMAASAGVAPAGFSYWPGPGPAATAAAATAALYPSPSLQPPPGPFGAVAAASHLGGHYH
# Summary of the method: as §1
# [11] = target: ETV5 (Homo sapiens, UniProt P41161 1-510); conditions: protein: recombinant; tags: N-terminal GST; dsDNA, one strand shown
# Sequence of ETV5 (P41161 whole entry): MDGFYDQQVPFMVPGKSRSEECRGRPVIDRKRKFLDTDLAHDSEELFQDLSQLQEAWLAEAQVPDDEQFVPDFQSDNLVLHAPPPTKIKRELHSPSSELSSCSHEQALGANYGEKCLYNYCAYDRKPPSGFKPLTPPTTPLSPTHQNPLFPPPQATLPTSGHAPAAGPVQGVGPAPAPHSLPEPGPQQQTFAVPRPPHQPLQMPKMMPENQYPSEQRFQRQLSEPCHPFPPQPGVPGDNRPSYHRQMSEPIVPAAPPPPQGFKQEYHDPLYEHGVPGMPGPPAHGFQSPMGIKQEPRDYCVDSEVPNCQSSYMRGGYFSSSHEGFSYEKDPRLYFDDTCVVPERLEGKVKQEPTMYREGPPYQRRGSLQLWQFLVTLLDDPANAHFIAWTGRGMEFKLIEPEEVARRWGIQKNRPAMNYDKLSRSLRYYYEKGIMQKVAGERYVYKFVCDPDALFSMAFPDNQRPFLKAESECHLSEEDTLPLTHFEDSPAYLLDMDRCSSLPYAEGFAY
# Summary of the method: as §1
# [12] = target: HSF1 (Homo sapiens, UniProt Q00613 1-529); conditions: protein: recombinant; tags: N-terminal GST; chain copies: 3; dsDNA, one strand shown
# Sequence of HSF1 (Q00613 whole entry): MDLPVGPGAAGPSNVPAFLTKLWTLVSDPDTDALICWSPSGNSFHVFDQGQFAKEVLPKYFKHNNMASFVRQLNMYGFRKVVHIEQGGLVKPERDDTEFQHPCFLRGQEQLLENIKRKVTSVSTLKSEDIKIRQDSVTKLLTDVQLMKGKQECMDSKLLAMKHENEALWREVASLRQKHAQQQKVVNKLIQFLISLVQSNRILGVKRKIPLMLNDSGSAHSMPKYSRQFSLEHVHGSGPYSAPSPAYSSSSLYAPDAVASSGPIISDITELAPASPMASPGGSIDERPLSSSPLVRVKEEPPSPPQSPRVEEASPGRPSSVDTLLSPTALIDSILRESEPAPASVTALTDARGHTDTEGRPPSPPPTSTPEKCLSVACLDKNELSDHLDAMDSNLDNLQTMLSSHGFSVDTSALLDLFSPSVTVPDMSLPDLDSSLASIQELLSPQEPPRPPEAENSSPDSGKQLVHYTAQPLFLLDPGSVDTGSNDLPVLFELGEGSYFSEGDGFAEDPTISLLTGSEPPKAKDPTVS
# Summary of the method: as §1
# [13] = target: T8, SPIC (Homo sapiens, UniProt Q8N5J4 1-248); conditions: protein: recombinant; tags: N-terminal GST; dsDNA, one strand shown
# T8 sequence: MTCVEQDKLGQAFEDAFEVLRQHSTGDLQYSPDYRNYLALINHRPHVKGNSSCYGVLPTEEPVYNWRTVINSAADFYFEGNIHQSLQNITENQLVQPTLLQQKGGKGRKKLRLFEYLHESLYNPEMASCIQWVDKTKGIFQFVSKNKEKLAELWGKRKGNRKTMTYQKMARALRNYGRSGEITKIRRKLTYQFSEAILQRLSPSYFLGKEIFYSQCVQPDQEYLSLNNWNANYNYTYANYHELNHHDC
# Summary of the method: as §1
# [14] = target: ELF4 (Homo sapiens, UniProt Q99607 1-663); conditions: protein: recombinant; tags: N-terminal GST; dsDNA, one strand shown
# Sequence of ELF4 (Q99607 whole entry): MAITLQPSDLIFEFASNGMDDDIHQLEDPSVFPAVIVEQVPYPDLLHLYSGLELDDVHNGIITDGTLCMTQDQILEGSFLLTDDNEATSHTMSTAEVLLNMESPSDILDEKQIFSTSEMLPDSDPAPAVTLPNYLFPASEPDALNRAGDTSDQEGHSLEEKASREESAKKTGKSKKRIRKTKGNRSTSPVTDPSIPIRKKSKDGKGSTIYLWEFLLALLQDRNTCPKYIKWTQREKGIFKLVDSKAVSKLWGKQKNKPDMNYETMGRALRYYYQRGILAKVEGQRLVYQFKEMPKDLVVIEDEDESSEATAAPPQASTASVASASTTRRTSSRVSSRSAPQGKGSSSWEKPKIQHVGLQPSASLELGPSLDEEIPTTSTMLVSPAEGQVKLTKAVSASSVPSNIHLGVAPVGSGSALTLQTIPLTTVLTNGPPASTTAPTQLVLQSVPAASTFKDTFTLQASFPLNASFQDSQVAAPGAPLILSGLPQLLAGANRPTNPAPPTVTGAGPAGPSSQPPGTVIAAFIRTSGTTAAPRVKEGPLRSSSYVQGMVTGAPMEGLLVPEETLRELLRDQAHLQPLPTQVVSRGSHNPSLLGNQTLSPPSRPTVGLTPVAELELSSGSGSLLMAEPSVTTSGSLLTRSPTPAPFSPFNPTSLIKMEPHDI
# Summary of the method: as §1
# [15] = target: T9, ELK4 (Homo sapiens, UniProt P28324-2 1-405); conditions: protein: recombinant; tags: N-terminal GST; dsDNA, one strand shown
# T9 sequence: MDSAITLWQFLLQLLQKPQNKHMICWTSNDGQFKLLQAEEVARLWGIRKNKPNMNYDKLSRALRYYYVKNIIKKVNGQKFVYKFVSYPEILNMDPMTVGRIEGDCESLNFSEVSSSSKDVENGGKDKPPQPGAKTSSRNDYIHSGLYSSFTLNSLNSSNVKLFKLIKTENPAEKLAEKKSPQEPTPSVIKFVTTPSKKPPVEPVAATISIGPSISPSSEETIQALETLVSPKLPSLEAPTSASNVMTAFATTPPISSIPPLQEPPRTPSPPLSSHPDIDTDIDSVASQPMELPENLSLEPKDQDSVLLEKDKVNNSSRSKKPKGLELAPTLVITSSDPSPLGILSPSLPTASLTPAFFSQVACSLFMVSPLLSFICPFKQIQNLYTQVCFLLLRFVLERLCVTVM
# Summary of the method: as §1
# [16] = target: T10, ETV2 (Homo sapiens, UniProt O00321 1-342); conditions: protein: recombinant; tags: N-terminal GST; dsDNA, one strand shown
# T10 sequence: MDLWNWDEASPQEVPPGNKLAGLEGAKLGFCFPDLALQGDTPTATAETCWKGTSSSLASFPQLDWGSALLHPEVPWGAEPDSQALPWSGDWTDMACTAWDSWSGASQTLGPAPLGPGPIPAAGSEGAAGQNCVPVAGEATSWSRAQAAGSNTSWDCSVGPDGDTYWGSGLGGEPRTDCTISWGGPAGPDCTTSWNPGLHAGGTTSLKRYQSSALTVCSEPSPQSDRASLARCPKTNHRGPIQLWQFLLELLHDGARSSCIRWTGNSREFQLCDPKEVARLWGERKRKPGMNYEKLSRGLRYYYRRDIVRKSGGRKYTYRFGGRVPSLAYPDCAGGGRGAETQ
# Summary of the method: as §1
# [17] = target: T11, ELF3 (Homo sapiens, UniProt P78545 1-371); conditions: protein: recombinant; tags: N-terminal GST; dsDNA, one strand shown
# T11 sequence: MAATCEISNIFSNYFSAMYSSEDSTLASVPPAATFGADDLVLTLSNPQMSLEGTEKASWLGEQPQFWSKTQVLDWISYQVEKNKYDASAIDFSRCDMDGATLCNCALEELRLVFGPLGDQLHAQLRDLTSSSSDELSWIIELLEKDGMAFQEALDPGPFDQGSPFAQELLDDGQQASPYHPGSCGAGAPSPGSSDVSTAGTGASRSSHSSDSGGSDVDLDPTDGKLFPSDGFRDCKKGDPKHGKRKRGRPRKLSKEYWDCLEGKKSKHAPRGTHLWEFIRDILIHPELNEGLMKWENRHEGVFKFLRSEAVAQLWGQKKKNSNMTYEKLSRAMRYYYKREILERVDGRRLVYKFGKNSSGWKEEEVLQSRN
# Summary of the method: as §1
# [18] = target: CRX (Homo sapiens, UniProt O43186 1-299); conditions: protein: recombinant; tags: N-terminal GST; dsDNA, one strand shown
# Sequence of CRX (O43186 whole entry): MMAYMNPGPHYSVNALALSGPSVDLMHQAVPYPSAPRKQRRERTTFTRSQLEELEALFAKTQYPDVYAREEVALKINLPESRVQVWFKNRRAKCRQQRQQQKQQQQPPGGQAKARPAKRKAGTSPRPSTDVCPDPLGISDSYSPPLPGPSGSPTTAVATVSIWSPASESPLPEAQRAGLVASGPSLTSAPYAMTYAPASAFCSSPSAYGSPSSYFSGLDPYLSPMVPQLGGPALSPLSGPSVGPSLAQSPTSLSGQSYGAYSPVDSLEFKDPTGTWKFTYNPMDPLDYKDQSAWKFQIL
# Summary of the method: as §1
# [19] = target: ETV1 (Homo sapiens, UniProt P50549 1-477); conditions: protein: recombinant; tags: N-terminal GST; dsDNA, one strand shown
# Sequence of ETV1 (P50549 whole entry): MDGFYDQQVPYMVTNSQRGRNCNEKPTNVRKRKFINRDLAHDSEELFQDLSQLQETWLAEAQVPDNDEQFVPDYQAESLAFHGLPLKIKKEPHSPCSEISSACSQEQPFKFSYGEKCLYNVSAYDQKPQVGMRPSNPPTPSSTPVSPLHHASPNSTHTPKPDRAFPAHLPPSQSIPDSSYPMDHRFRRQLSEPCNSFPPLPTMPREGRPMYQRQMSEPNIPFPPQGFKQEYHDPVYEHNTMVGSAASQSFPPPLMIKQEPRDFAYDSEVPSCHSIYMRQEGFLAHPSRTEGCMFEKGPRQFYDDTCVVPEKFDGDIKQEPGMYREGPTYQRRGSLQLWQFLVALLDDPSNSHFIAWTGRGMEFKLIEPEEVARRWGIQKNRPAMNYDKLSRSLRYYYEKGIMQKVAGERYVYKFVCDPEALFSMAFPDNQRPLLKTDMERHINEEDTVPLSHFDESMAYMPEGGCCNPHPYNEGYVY
# Summary of the method: as §1
sequence,measurement,setting,value
CCATAT,binding signal,[1],"1.23 fold enrichment (6-mer frequency, TF over GST control)"
same,binding signal,[2],"1.24 fold enrichment (6-mer frequency, TF over GST control)"
same,binding signal,[3],"1.19 fold enrichment (6-mer frequency, TF over GST control)"
same,binding signal,[4],"1.37 fold enrichment (6-mer frequency, TF over GST control)"
same,binding signal,[5],"1.22 fold enrichment (6-mer frequency, TF over GST control)"
same,binding signal,[6],"1.22 fold enrichment (6-mer frequency, TF over GST control)"
same,binding signal,[7],"1.16 fold enrichment (6-mer frequency, TF over GST control)"
same,binding signal,[8],"1.26 fold enrichment (6-mer frequency, TF over GST control)"
same,binding signal,[9],"1.26 fold enrichment (6-mer frequency, TF over GST control)"
same,binding signal,[10],"1.24 fold enrichment (6-mer frequency, TF over GST control)"
same,binding signal,[11],"1.24 fold enrichment (6-mer frequency, TF over GST control)"
same,binding signal,[12],"1.12 fold enrichment (6-mer frequency, TF over GST control)"
same,binding signal,[13],"1.31 fold enrichment (6-mer frequency, TF over GST control)"
same,binding signal,[14],"1.17 fold enrichment (6-mer frequency, TF over GST control)"
same,binding signal,[15],"1.13 fold enrichment (6-mer frequency, TF over GST control)"
same,binding signal,[16],"1.29 fold enrichment (6-mer frequency, TF over GST control)"
same,binding signal,[17],"1.37 fold enrichment (6-mer frequency, TF over GST control)"
same,binding signal,[18],"1.09 fold enrichment (6-mer frequency, TF over GST control)"
same,binding signal,[19],"1.2 fold enrichment (6-mer frequency, TF over GST control)"
